“And” between values parts separate entries of the source, which are not always exact repeats. Identical values can stand only once. Results filed as inconclusive are left out. The source made the active and inactive calls. The call rests on the fitted dose curve; in most records, active means well fitted curve in the direction sought with a large enough effect; inconclusive means small, poorly fitted or top-dose-only effect, or another doubt; inactive means no such curve, though single readings can be large; an effect the other way counts as inactive or inconclusive.
Legend:
[1] = test system: CRL-7250; assay: Cytotoxic Profiling of Annotated Libraries Using Quantitative High-Throughput Screening (AID 1296008); conditions: Five cell lines viability, CellTiter-Glo ATP luminescence, 48-72 h; max response: hits give low values; further: nearly all actives have a fitted effect of over 60% in size; on max response: on the % scale 0 is the no-effect control and ±100 the full control effect
How it was run: (§1)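 Cytotoxicity was measured as CellTiter-Glo ATP luminescence, read after 10 min at room temperature. Compound treatment of the cells lasted 48 or 72 hr at 37 degrees Celsius in a qHTS format.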

[2] = test system: HEK293; assay: as above; conditions: Five cell lines viability, CellTiter-Glo ATP luminescence, 48-72 h; max response: hits give low values
How it was run: as §1

[3] = test system: HaCat; assay: as above; conditions: Five cell lines viability, CellTiter-Glo ATP luminescence, 48-72 h; max response: hits give low values
How it was run: as §1

[4] = test system: KB-3-1; assay: as above; conditions: Five cell lines viability, CellTiter-Glo ATP luminescence, 48-72 h; max response: hits give low values
How it was run: as §1

[5] = test system: NIH3T3; assay: as above; conditions: Five cell lines viability, CellTiter-Glo ATP luminescence, 48-72 h; max response: hits give low values
How it was run: as §1

[6] = test system: HEK293T; assay: qHTS assay to identify novel small-molecules to repurpose for Merkel cell carcinoma treatment (AID 1296009); conditions: MCC and control cell lines, CellTiter-Glo viability, 72 h; at 44.8 µM (top of the series); further: nearly all actives have a fitted effect of over 60% in size
How it was run: (§2)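 Cell viability measured by CellTiter-Glo following 72 hr compound treatment at 37 degree celsius, with NPC and MIPE libraries tested in 8- and 11-point concentration series.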

[7] = test system: MCC-13; assay: as above; conditions: MCC and control cell lines, CellTiter-Glo viability, 72 h; series mostly up to 46 µM
How it was run: as §2

[8] = test system: MCC-26; assay: as above; conditions: MCC and control cell lines, CellTiter-Glo viability, 72 h; series mostly up to 46 µM
How it was run: as §2

[9] = test system: MKL-1; assay: as above; conditions: MCC and control cell lines, CellTiter-Glo viability, 72 h; series mostly up to 46 µM
How it was run: as §2

[10] = test system: MKL-2; assay: as above; conditions: MCC and control cell lines, CellTiter-Glo viability, 72 h; series mostly up to 46 µM
How it was run: as §2

[11] = test system: NIH3T3; assay: as above; conditions: MCC and control cell lines, CellTiter-Glo viability, 72 h; at 44.8 µM (top of the series) unless noted
How it was run: as §2

[12] = test system: UISO; assay: as above; conditions: MCC and control cell lines, CellTiter-Glo viability, 72 h; series mostly up to 46 µM
How it was run: as §2

[13] = test system: WaGa; assay: as above; conditions: MCC and control cell lines, CellTiter-Glo viability, 72 h; series mostly up to 46 µM
How it was run: as §2

[14] = test system: HACAT; assay: as above; conditions: MCC and control cell lines, CellTiter-Glo viability, 72 h; at 44.8 µM (top of the series) unless noted
How it was run: as §2

[15] = test system: C33A; assay: Primary qHTS to identify gynecologic anti-cancer compounds using libraries of approved drugs and bioactive compounds (AID 1345084); conditions: Gynecologic cancer cell panel viability, ATPlite luminescence, 48 h; series mostly up to 57.5 µM; further: on the % scale 0 is the no-effect control and ±100 the full control effect; nearly all actives have a fitted effect of over 55% in size
How it was run: (§3)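 Cytotoxicity screen measuring ATP content by luciferase luminescence. Each compound is applied at five concentrations for 48 h at 37 C with 5% CO2.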

[16] = test system: CAOV3; assay: as above; conditions: Gynecologic cancer cell panel viability, ATPlite luminescence, 48 h; series mostly up to 57.5 µM
How it was run: as §3

[17] = test system: CASKI; assay: as above; conditions: Gynecologic cancer cell panel viability, ATPlite luminescence, 48 h; series mostly up to 57.5 µM
How it was run: as §3

[18] = test system: Es-2; assay: as above; conditions: Gynecologic cancer cell panel viability, ATPlite luminescence, 48 h; series mostly up to 57.5 µM
How it was run: as §3

[19] = test system: TAB165; assay: qHTS profiling for inhibitors of Plasmodium falciparum proliferation (AID 504749);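 further: 0% = DMSO vehicle and full inhibition = artemisinin control; nearly all actives have a fitted effect of over 60% in size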; conditions: P. falciparum in erythrocytes, SYBR Green DNA, 72 h; series mostly up to 28.7 µM
How it was run: (§4)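 In a 72 h erythrocytic culture (37 C, humidified, 5% CO2) at 2.5% hematocrit and 0.3% starting parasitemia, compounds were tested; SYBR Green I in detergent lysis buffer stained parasite DNA overnight.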

[20] = test system: W2; assay: as above; conditions: P. falciparum in erythrocytes, SYBR Green DNA, 72 h; series mostly up to 28.7 µM
How it was run: as §4

COc1ccc([C@@H]2CC(=O)c3c(O)cc(O[C@@H]4O[C@H](CO[C@@H]5O[C@@H](C)[C@H](O)[C@@H](O)[C@@H]5O)[C@@H](O)[C@H](O)[C@@H]4O)cc3O2)cc1O
inactive: max response [1] -5.3% | outcome [1] | outcome [2] | max response [3] -2.14% and 4.84% | max response [4] 2.27% | outcome [4] | max response [5] 2.09% | outcome [5] | outcome [6] | Potency [7] | Potency [8] | Potency [9] | Potency [10] | outcome [11] | Potency [12] | Potency [13]

C[C@H](NC(=O)Cc1cc(F)cc(F)c1)C(=O)N[C@@H]1C(=O)N(C)c2ccccc2-c2ccccc21
inactive: outcome [1] | max response [2] -10.7% | max response [3] -1.56% | outcome [3] | max response [4] 1.83% | outcome [4] | max response [5] -12.2% and -1.62% | outcome [14] | Potency [7] | Potency [9] | Potency [12] | Potency [15] | Potency [16] | Potency [17] | Potency [18]

Cc1cnc(NC(=O)C2=C(O)c3ccccc3S(=O)(=O)N2C)s1
inactive: outcome [1] | max response [2] -0.932% | outcome [2] | outcome [3] | max response [4] -5.8% and -11.4% and -4.48% | max response [5] -2.32% | outcome [5] | outcome [14] | outcome [6] | Potency [7] | Potency [8] | Potency [9] | Potency [10] | outcome [11] | Potency [12] | Potency [13] | Potency [15] | Potency [16] | Potency [17] | Potency [18]

O=NN(CCCl)C(=O)NCCCl
inactive: Potency [19] | max response [1] -1.64% | outcome [1] | outcome [2] inactive; activator | max response [3] -4.95% | outcome [3] | max response [4] 10.2% and 5.9% | max response [5] 3.76% and 1.65% | outcome [14] | outcome [6] inactive; activator | Potency [7] | Potency [8] | Potency [9] | Potency [10] | Potency [12] | Potency [13] | Potency [15] | Potency [16] | Potency [17] | Potency [18]

CC(c1cc2ccccc2s1)N(O)C(N)=O (configuration not stated)
inactive: Potency [19] | Potency [20] | max response [1] -2.06% | outcome [1] | outcome [2] | max response [3] -0.226% and -8.25% | max response [4] 0.162% and -9.2% | max response [5] 3.52% | outcome [5] | outcome [6] | Potency [7] | Potency [8] | Potency [9] | Potency [10] | outcome [11] | Potency [12] | Potency [13] | Potency [15] | Potency [16] | Potency [17] | Potency [18]
